This note sets out measurements from PubChem BioAssay.

As a reminder, the inhibition is the drop in the measured response relative to a control, in per cent.

Molecules are shown by their SMILES. Active and inactive are the calls of the source.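 How the source made its calls, unless noted: active means visually confirmed hit in the image check and inhibition above 20%; inconclusive means visually confirmed hit but inhibition not above 20%; inactive means no visual hit in the image check.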

The nature of test [1]: inhibitors of TNFa-induced NFkB p65 translocation, primary screen, imaging, HUVEC, MLSMR starter and 10KST1 sets (AID 438;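 active means inhibition above 20% together with a positive visual image hit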;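 further: compound added about 3h40 before a 20 min TNFalpha stimulation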;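 on inhibition: signal is the nuclear over cytoplasmic p65 intensity ratio per well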). Conditions: HUVEC TNFa-induced p65 nuclear translocation; cell count: measured here: nuclei count (cytotoxicity indicator), at 2.08 µM; inhibition: at 2 µM, stronger effect = higher value, 0% TNFa-plus-vehicle, 100% no-TNFa wells.
Test [2] in a line: reduction of polyQ htt aggregates in cells – imaging, exon1htt(103Q)mCFP cells, high-content imaging, primary screen (AID 483;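 active means visual image review flags a hit and inhibition of aggregation exceeds 20%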;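 further: compound exposure lasted 3 days before fixation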;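 on nuclei count: percent of the per-plate median nuclei count of sample wells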). The following applies: exon1htt(103Q)mCFP cell line, aggregate imaging, at 2 µM; inhibition of aggregation: stronger effect = higher value; nuclei count: measured here: cell count, toxicity.
Test [3] in a line: endothelial E-selectin expression blockers – imaging, HUVEC, immunofluorescence, MLSMR starter and 10KST1 sets, primary screen (AID 487).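 On inhibition: signal is fraction of cell area covered by stained E-selectin grains.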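 On nuclei count: 100% = median nuclei count of all wells on the same plate.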 The following applies: HUVEC TNFalpha-induced E-selectin immunofluorescence imaging, at 2 µM; inhibition: stronger effect = higher value; nuclei count: measured here: cell number, toxicity.
Test [4] has as its target Voltage-gated potassium channel subunit beta-2 (Rattus norvegicus) (UniProt P62483). Nature of the test: inhibitors of rat Kvbeta2 reductase activity – biochemical, NADPH fluorescence, primary screen (AID 622;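 active means fluorescence slope higher than the sample average by over 3 SD, cut at about -0.22 in these data, passing the limit was not always enough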;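 further: slope of raw intensity against log time taken from 70 to 1610 s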). The following applies: recombinant KvBeta, 4-cyanobenzaldehyde reduction, at 10 µM, stronger effect = higher value.
For test [5] the target is unchanged. Nature of the test: enhancers of rat Kvbeta2 NADPH turnover – biochemical, NADPH fluorescence, primary screen (AID 623;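 active means NADPH fluorescence slope more negative than the mean of all samples by about 3 SD, 99.7% confidence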;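 further: fluorescence intensity change per second fitted from 20 to 320 s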). Conditions: Recombinant KvBeta, NADPH fluorescence decrease slope, 10 min; at 10 µM; stronger effect = lower value.
Test [6] deals with Alpha-2C adrenergic receptor (Homo sapiens) (UniProt P18825). The experiment in a line: compounds altering alpha2C-coupled GIRK flux – cell-based, HEK293 alpha2C/GIRK1/2, thallium flux, primary screen (AID 624;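 active means fluorescence slope after compound addition differing from the mean of all screened samples at 99.7% confidence, in either direction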;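 further: slope of fluorescence ratio to pre-addition baseline per second over 15 to 24 s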). Conditions: thallium flux BTC fluorescence, at 10 µM, actives lie on both sides.
Alpha-2C adrenergic receptor (Homo sapiens), sequence (P18825 whole entry, looked up): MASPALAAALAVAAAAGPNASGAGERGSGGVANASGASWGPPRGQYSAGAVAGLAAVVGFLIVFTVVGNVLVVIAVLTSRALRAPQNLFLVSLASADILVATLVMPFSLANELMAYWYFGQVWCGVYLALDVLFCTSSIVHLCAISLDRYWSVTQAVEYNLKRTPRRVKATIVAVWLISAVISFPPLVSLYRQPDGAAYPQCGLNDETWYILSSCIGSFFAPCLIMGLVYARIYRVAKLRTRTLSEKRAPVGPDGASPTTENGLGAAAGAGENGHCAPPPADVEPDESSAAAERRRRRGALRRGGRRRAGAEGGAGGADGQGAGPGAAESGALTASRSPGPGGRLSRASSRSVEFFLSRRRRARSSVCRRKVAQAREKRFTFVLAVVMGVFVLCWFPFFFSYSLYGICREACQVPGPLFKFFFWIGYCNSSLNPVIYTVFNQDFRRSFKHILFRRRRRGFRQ
The nature of test [7]: blockers of RIG-like receptor reporter activation – cell-based, Sendai virus stimulus, luciferase, 10K MLSCN set, TLR/RLR signaling modifier project, primary screen (AID 602276;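 active means inhibition at or above 50% at 10 µM; inactive means inhibition below 50%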;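 further: firefly luciferase from ISG56 promoter only with Renilla not read in this screen; 0% = Sendai virus plus DMSO and 100% = medium plus DMSO without virus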). Conditions: HEK293 RL24 IRF3 luciferase reporter, at 10 µM, stronger effect = higher value. (In general: A reporter such as luciferase makes a cellular process visible.)
Test [8] in a line: TLR3 IRF3 reporter activation blockers – cell-based, poly I:C stimulus, luciferase, 10K MLSCN set, primary screen (AID 602277;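 active means inhibition of the reporter signal at or above 50%; inactive means inhibition below 50%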). Conditions: HEK293-TLR3 RL24 IRF3 luciferase reporter, at 10 µM, stronger effect = higher value.

Voltage-gated potassium channel subunit beta-2 (Rattus norvegicus), sequence (P62483 whole entry, looked up): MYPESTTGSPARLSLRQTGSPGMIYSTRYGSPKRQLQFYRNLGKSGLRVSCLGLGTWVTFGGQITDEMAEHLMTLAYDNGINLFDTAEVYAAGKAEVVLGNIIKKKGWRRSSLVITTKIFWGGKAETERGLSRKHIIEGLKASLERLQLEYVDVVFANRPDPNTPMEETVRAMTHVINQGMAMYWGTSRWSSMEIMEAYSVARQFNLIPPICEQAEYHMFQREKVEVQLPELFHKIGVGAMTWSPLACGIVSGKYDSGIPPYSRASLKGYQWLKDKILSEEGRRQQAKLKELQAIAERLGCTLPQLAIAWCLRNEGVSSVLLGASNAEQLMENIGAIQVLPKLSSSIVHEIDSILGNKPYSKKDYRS

With `COc1ccccc1-c1nnc(SCC(=O)NC2CCCCC2)o1`, in test [1], the cell count stood at 490. For the same compound, the inhibition in test [1] is -7.8% (inactive); in test [3] it was -86% (inactive); in test [7], -1.61% (inactive); in test [8], 30.3% (inactive). In addition, the inhibition of aggregation in test [2] was -6.8% (inactive). In addition, the results for the nuclei count in test [2] and in test [3] were 76% and 104%, respectively. The fluorescence slope in test [4] was -0.56 (inactive). Moreover, the NADPH fluorescence slope in test [5] was 5e-05 (inactive). Moreover, the slope in test [6] is 0.00636 (inactive).
On to `Cc1ccc(C)c(C(=O)CC2(O)C(=O)N(C)c3ccccc32)c1` (centres undefined), for which, in test [1], the cell count came to 497. Further, the inhibition in test [1] was 0.7% (inactive); in test [3], -7% (inactive); in test [7], 2.91% (inactive); in test [8], 33.7% (inactive). Also, the inhibition of aggregation in test [2] was -18% (inactive). Further, the nuclei count in test [2] amounted to 106%; in test [3], 122%. Moreover, the fluorescence slope in test [4] is -0.45 (inactive). Also, the NADPH fluorescence slope in test [5] is -5.8e-05 (inactive). Also, in test [6], the slope was 0.00346 (inactive).
Turning to `O=C(Cn1ncc2c1-c1ccccc1OC2)N1CCc2ccccc21`, the cell count in test [1] came out at 678. Moreover, the inhibition in test [1] was 4.4% (inactive); in test [3], 4.3% (inactive); in test [7] it was 5.8% (inactive); in test [8], 1.51% (inactive). For the same compound, the inhibition of aggregation in test [2] is 10.6% (inactive). Also, the nuclei count in test [2] came out at 84.5%; in test [3] it was 108%. Moreover, in test [4], the fluorescence slope was -0.587 (inactive). Further, the NADPH fluorescence slope in test [5] was 6e-06 (inactive). Besides, the slope in test [6] is 0.00757 (inactive).
In the case of `O=C1CN(C(=O)COC(=O)c2ccccc2NC(=O)c2ccco2)c2ccccc2N1`, the cell count in test [1] was 271. In addition, the inhibition in test [1] was -3.3% (inactive); in test [3] it was -31% (inactive); in test [7], 8.42% (inactive); in test [8] it was -17.5% (inactive). In test [2], the inhibition of aggregation is 7.3% (inactive). The results for the nuclei count in test [2] and in test [3] were 108% and 123%, respectively. Further, the fluorescence slope in test [4] is -0.507 (inactive). Moreover, the NADPH fluorescence slope in test [5] was -8.2e-05 (inactive). Moreover, in test [6], the slope was 0.00572 (inactive).
As to `O=C(Cn1cc2c(n1)CCCCC2)N1CCc2ccccc21`, the cell count in test [1] is 708. The inhibition in test [1] is -3.4% (inactive); in test [3], -102% (inactive); in test [7], 7.59% (inactive); in test [8] it was 34.4% (inactive). Besides, the inhibition of aggregation in test [2] was 18.5% (inactive). The nuclei count in test [2] is 103%; in test [3], 109%. The fluorescence slope in test [4] is -0.52 (inactive). For the same compound, the NADPH fluorescence slope in test [5] was -4.3e-05 (inactive). In addition, the slope in test [6] is 0.00739 (inactive).
Turning to `CCOC(=O)N1CCC(NC(=O)Cn2ncc3c4ccccc4n(C)c3c2=O)CC1`, the cell count in test [1] was 557. Besides, the inhibition in test [1] is -1% (inactive); in test [3] it was -47.7% (inactive); in test [7], 14.9% (inactive); in test [8], 26% (inactive). For the same compound, the inhibition of aggregation in test [2] is -0.9% (inactive). The nuclei count in test [2] was 98.6%; in test [3] it was 105%. Further, the fluorescence slope in test [4] is -0.28 (inactive). Further, the NADPH fluorescence slope in test [5] is -2.3e-05 (inactive). Further, the slope in test [6] is 0.00602 (inactive).
With `COc1ccc(CNc2nc(NCc3ccc(OC)cc3)n(S(C)(=O)=O)n2)cc1`, in test [1], the cell count was found to be 292. Besides, the inhibition was -0.9% (inactive) in test [1], 47% (inactive) in test [3], 2.7% (inactive) in test [7] and -1.73% (inactive) in test [8]. Besides, the inhibition of aggregation in test [2] is 26% (inactive). Also, the figures for the nuclei count in test [2] and in test [3] were 86.3% and 95.3%, respectively. Moreover, the fluorescence slope in test [4] was -0.626 (inactive). Moreover, the NADPH fluorescence slope in test [5] was -1.8e-05 (inactive). In addition, the slope in test [6] is 0.00366 (inactive).
Take `CCCC(=O)Nc1nnc(CC(=O)N2CCCC2)s1`: the cell count in test [1] is 845. Moreover, the inhibition is 4.5% (inactive) in test [1], -55% (inactive) in test [3], 14.1% (inactive) in test [7] and 21.6% (inactive) in test [8]. The inhibition of aggregation in test [2] is 3.1% (inactive). Moreover, the nuclei count was found to be 106% in test [2] and 115% in test [3]. The fluorescence slope in test [4] was -0.31 (inactive). Further, in test [5], the NADPH fluorescence slope was -5.4e-05 (inactive). Also, in test [6], the slope is 0.006 (inactive).
For `CCOC(=O)c1c(C)c(C(=O)NCCN2CCOCC2)c(C)n1C`, the cell count in test [1] was 607. Moreover, the inhibition in test [1] was -11.6% (inactive); in test [3], 1.3% (inactive); in test [7] it was 13.6% (inactive); in test [8], 22.1% (inactive). Besides, in test [2], the inhibition of aggregation is 13% (inactive). For the same compound, the nuclei count in test [2] was 88.4%; in test [3], 103%. The fluorescence slope in test [4] is -0.496 (inactive). Besides, in test [5], the NADPH fluorescence slope was -8.5e-05 (inactive). For the same compound, the slope in test [6] is 0.00563 (inactive).
In the case of `COc1cccc(-c2nc(CSCC(=O)N3CCc4ccccc43)c(C)o2)c1`, the cell count in test [1] came out at 326. For the same compound, the inhibition in test [1] is 8.5% (inactive); in test [3] it was 22.5% (inactive); in test [7], -10.3% (inactive); in test [8], -34.4% (inactive). Moreover, in test [2], the inhibition of aggregation is -5.9% (inactive). The nuclei count in test [2] and in test [3] was 108% in each case. For the same compound, the fluorescence slope in test [4] is -0.432 (inactive). Also, the NADPH fluorescence slope in test [5] is 2.9e-06 (inactive). Further, in test [6], the slope is 0.00374 (inactive).
`COc1ccc(OC)c(S(=O)(=O)N2CCC(C(=O)NCc3ccccc3OC)CC2)c1`: in test [1], the cell count stood at 782. Moreover, the inhibition in test [1] was -2.1% (inactive); in test [3], -74.6% (inactive); in test [7] it was 4.82% (inactive); in test [8], 13.9% (inactive). For the same compound, the inhibition of aggregation in test [2] is -13.8% (inactive). The values for the nuclei count in test [2] and in test [3] were 107% and 133%, respectively. Besides, the fluorescence slope in test [4] is -0.517 (inactive). The NADPH fluorescence slope in test [5] was -1.4e-05 (inactive). Moreover, the slope in test [6] was 0.00487 (inactive).
In the case of `COc1ccc(C(=O)NCc2nnc(SCC(=O)Nc3cc(C)cc(C)c3)o2)cc1OC`, the cell count in test [1] was determined as 611. Further, the inhibition is -14.4% (inactive) in test [1], -100% (inactive) in test [3], 9% (inactive) in test [7] and 9.85% (inactive) in test [8]. Further, the inhibition of aggregation in test [2] is 14% (inactive). Moreover, the nuclei count in test [2] came to 76.5%; in test [3], 115%. Besides, the fluorescence slope in test [4] is -0.272 (inactive). The NADPH fluorescence slope in test [5] is -1e-05 (inactive). Besides, the slope in test [6] is 0.00582 (inactive).
On to `Cc1ccc(-c2nnc(N3CCN(C(=O)CN4C(=O)c5ccccc5C4=O)CC3)c3ccccc23)cc1`, for which, in test [1], the cell count came out at 375. Besides, the inhibition is 10.2% (inactive) in test [1], -158% (inactive) in test [3], 8.25% (inactive) in test [7] and 12.9% (inactive) in test [8]. In addition, the inhibition of aggregation in test [2] is -15.9% (inactive). Also, the figures for the nuclei count in test [2] and in test [3] were 109% and 133%, respectively. The fluorescence slope in test [4] is -0.468 (inactive). Further, in test [5], the NADPH fluorescence slope is -5.9e-05 (inactive). The slope in test [6] was 0.00522 (inactive).
With `Cn1cccc1Cc1nnc(SCC(=O)Nc2ccc(F)cc2F)n1-c1ccc(F)cc1`, the cell count in test [1] was 664. Further, the inhibition was -5.5% (inactive) in test [1], -12.3% (inactive) in test [3], 10.4% (inactive) in test [7] and 32.3% (inactive) in test [8]. Further, in test [2], the inhibition of aggregation was -16.9% (inactive). The nuclei count in test [2] was 93.7%; in test [3] it was 99.4%. For the same compound, the fluorescence slope in test [4] was -0.546 (inactive). In addition, the NADPH fluorescence slope in test [5] is -7.7e-05 (inactive). Further, in test [6], the slope is 0.00521 (inactive).
